Results from PubChem BioAssay AID1851 (National Center for Advancing Translational Sciences (NCATS), 2009).
The whole screen tested about 16,000 compounds, of which about 5,800 (36%) were called active. Roughly 23% stayed inconclusive and do not appear here. The call rests on the fitted dose curve; in most records, active means well fitted curve in the direction sought with a large enough effect; inconclusive means small, poorly fitted or top-dose-only effect, or effect the other way; inactive means no such curve, though single readings can be large or run the other way. This is one part of the list.

target: Cytochrome P450 2C19 (Homo sapiens) (UniProt P33261); assay: Cytochrome panel assay with activity outcomes; details: recombinant CYP, pro-luciferin dealkylation, luminescence, p450-cyp2c19; series mostly up to 57.1 µM; activity, negative = inhibition: at the top concentration
On the % scale 0 is the no-effect control and ±100 the full control effect.

Cytochrome P450 2C19 (Homo sapiens), sequence (P33261 whole entry, looked up): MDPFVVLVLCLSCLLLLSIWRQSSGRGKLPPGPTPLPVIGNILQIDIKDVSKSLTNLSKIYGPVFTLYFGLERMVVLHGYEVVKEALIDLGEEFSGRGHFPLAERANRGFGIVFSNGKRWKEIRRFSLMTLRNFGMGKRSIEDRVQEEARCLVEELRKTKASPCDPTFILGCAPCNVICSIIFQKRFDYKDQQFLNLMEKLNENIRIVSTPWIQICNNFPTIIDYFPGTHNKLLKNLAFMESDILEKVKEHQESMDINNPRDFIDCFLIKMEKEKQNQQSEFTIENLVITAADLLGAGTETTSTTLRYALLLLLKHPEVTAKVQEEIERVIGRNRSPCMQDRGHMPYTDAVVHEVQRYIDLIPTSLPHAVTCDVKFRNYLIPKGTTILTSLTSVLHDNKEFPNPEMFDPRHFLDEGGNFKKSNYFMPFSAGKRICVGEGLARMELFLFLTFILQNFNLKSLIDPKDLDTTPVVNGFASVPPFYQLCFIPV

Row | Structure (SMILES) | AC50 | activity, negative = inhibition
1 | Cc1ccc(-c2cc(C(=O)NCc3ccco3)c3ccccc3n2)s1 | 3.98 µM (active) | –
2 | CCOc1c(Cl)cc(C(=O)Nc2ccccc2-c2ccccc2)cc1Cl | 2.51 µM (active) | –
3 | COc1ccc(NC(=O)c2ccc(-c3ccc(-c4noc(C)n4)cc3C)cc2)cc1OCCN(C)C | – | -37% (inactive)
4 | Cc1cccc(C)c1NC(=O)N1CCC(N2CCCCC2)CC1 | – | -15.4% (inactive)
5 | O=c1ccc2cc(O)c(O)cc2o1 | – | -12.2% [at 25.6 µM] (inactive)
6 | Cc1ccc(S(=O)(=O)NC(=O)CSc2nc3ccccc3s2)cc1 | – | -26.7% (inactive)
7 | COc1cccc(/C=N/NC(=O)C(=O)NCc2cccnc2)c1 | – | -29.3% (inactive)
8 | CCOc1ccc(-n2c(SCC(=O)Nc3ccc4c(c3)OCCO4)nc3c(c2=O)SCC3)cc1 | 2.82 µM (active) | –
9 | COc1cccc(Cn2c(=O)cnc3cnc(N4CCN(C)CC4)nc32)c1 | – | -43.5% (inactive)
10 | COc1ccc2c(c1)OC1=C(C(=O)CCC1)C2C1=C(O)CCCC1=O (stereo not given) | 15.8 µM (active) | –
11 | CNc1ncncc1-c1ccccc1OC | – | -6.59% (inactive)
12 | Cc1noc(C)c1C(=O)N1CCC2(CCN(Cc3cc(C(F)(F)F)cc(C(F)(F)F)c3)CC2)CC1 | – | -3.13% (inactive)
13 | O=c1cnc2cnc(N3CCOCC3)nc2n1Cc1ccc(F)cc1 | 3.98 µM (active) | –
14 | C[N+]1(CCCC[N+]2(C)CCCCCCC2)CCCCCCC1 | – | 34.1% [at 11.4 µM] (inactive)
15 | CC1=C(C#N)C(Nc2ccc(Cl)cn2)(C(F)(F)F)C(=O)N1 (stereo not given) | 0.794 µM (active) | –
16 | O=C(CCn1c(=O)[nH]c2ccsc2c1=O)Nc1ccc(F)c(F)c1 | – | -13.9% (inactive)
17 | O=C(CSCC(=O)OCn1nnc2ccccc2c1=O)Nc1ccc(Cl)cc1 | 11.2 µM (active) | –
18 | Cc1ccccc1S(=O)(=O)c1c(C)cc(-c2ccccc2)[nH]c1=O | – | -7.26% (inactive)
19 | c1ccc(C2OCC3(CO2)COC(c2ccccc2)OC3)cc1 (stereo not given) | 2.51 µM (active) | –
20 | CN(C)c1ccnc(-c2cccc(NS(C)(=O)=O)c2)n1 | inactive | –
21 | COc1ccc(OC)c(-c2cc(C(=O)O)c3cc4ccccc4cc3n2)c1 | – | 2.46% [at 11.4 µM] (inactive)
22 | COC(=O)[C@@]1(Cc2ccccc2)[C@H]2c3cc(C(=O)N4CCCC4)n(C)c3C[C@H]2CN1C(=O)c1ccccc1 | 3.98 µM (active) | –
23 | Cn1c(=O)c2[nH]c(SCCN3CCOCC3)nc2n(C)c1=S | – | -14.1% [at 11.4 µM] (inactive)
24 | COc1ccc(COC(=O)N/N=C2/C[C@@H](O)[C@@H](O)[C@@H]3[C@@H]4C(=O)N([C@@H](C)c5ccccc5)C(=O)[C@H]4CC[C@H]23)cc1 | – | 1.27% [at 11.4 µM] (inactive)
25 | COc1ccc(-n2c(=O)c(C)nc3cnc(Nc4ccccc4)nc32)cc1 | – | -35.7% (inactive)

Row | Structure (SMILES) | AC50 | activity, negative = inhibition
26 | CS(=O)(=O)c1ccc(/C=N\NC(N)=S)cc1 | – | -0.291% [at 11.4 µM] (inactive)
27 | O=c1[nH]c2cc(Br)cnc2nc1/C=C(\O)c1ccc(F)cc1 | – | -27.4% (inactive)
28 | COc1ncc2nc(C)c(=O)n(C3CC3)c2n1 | – | -11.7% (inactive)
29 | Cn1c(=O)n2n(c1=O)[C@H]1[C@H](O)[C@H]3O[C@@H]3/C(=N/OCc3ccccc3)[C@@H]1CC2 | – | 50.3% [at 11.4 µM] (inactive)
30 | Fc1ccc(Nc2ncncc2-c2ccccc2C(F)(F)F)cc1 | 7.94 µM (active) | –
31 | O=C(Nc1cccc(F)c1)N1CCC2(CC1)CCN(C(=O)c1cnccn1)CC2 | – | 5.51% (inactive)
32 | CCOC(=O)c1c(C)c(C(=O)N2CCCCCC2)c(C)n1C | 7.08 µM (active) | –
33 | O=C(O)c1ccccc1N[C@H](c1ccccc1)c1ccc2cccnc2c1O | 3.98 µM (active) | –
34 | c1ccc(CNc2ccnc(-c3cccnc3)n2)cc1 | 2.51 µM (active) | –
35 | CS(=O)(=O)Nc1cccc(-c2nc(NCCN3CCOCC3)c3ccccc3n2)c1 | – | -15.4% (inactive)
36 | CC(=O)N1CCC2(CC1)CCN(C(c1ccccc1)c1ccccc1)CC2 | – | -26.9% (inactive)
37 | NOCC(=O)O | – | 26.6% (inactive)
38 | C[C@@H]1NC(=O)C/C=C\[C@@H](C)[C@@H]2C=C[C@H](O)[C@@H](COC(=O)[C@H](C)NC(=O)C/C=C\[C@@H](C)[C@@H]3C=C[C@H](O)[C@@H](COC1=O)O3)O2 | – | -11.5% [at 11.4 µM] (inactive)
39 | CCN1/C(=C/c2ccc3cccc(C)c3[n+]2CC)Sc2ccccc21 | – | -0.21% (inactive)
40 | CC(C)(C)NC(=O)C(=O)N/N=C/c1ccc(Br)cc1 | 14.1 µM (active) | –
41 | C[C@@H](N1CCOCC1)[C@@](O)(c1ccccc1)c1ccccn1 | – | 5.67% [at 11.4 µM] (inactive)
42 | O=C(O)CCCCCCCC(=O)O | – | 14.9% (inactive)
43 | CC(C)C(NC(=O)C1CCCCC1)C(=O)NCc1ccccn1 (stereo not given) | – | -5.05% (inactive)
44 | CC1=NN(c2ccc(F)cc2)C(=O)C1C(c1cccc(O)c1)c1c(C)[nH]n(-c2ccc(F)cc2)c1=O (stereo not given) | 17.8 µM (active) | –
45 | CC(=O)N1CCC2(CC1)CCN(c1ccccn1)CC2 | – | -15.1% (inactive)
46 | CCCCCC1=C2CNC(C)(C(=O)OC)C=C2C(C)C1=O (stereo not given) | 20 µM (active) | –
47 | C=C(C)C1Cc2nc(N)nc(C)c2C1 (stereo not given) | – | -25.3% (inactive)
48 | CN(C)C(=O)c1ccc(-c2nc(Nc3ccccc3)c3ccccc3n2)cc1 | 15.8 µM (active) | –
49 | Cc1ccccc1-c1nc(-n2ccnc2)c2ccccc2n1 | 5.01 µM (active) | –
50 | O=c1[nH]c(=O)n([C@@H]2C[C@H](O)[C@H](CO)O2)cc1C(F)(F)F | – | -2.44% [at 25.6 µM] (inactive)

Row | Structure (SMILES) | AC50 | activity, negative = inhibition
51 | CC(=O)OCCNC(=O)c1cccnc1 | – | 25.9% (inactive)
52 | CC12CC[C@@H]3c4ccc(OP(=O)(O)O)cc4CCC3C1CCC2=O (stereo not given in full) | – | -12.5% [at 11.4 µM] (inactive)
53 | O=c1cnc2cnc(Oc3ccccc3)nc2n1Cc1ccc(F)cc1 | 2.51 µM (active) | –
54 | N#Cc1cccc(-c2nc(NCc3ccccc3)c3ccccc3n2)c1 | 6.31 µM (active) | –
55 | Cc1cccc(CNc2ccnc(-c3cccnc3)n2)c1 | 2.51 µM (active) | –
56 | C[C@@H]1CN(CCCn2c3ccccc3c3ccccc32)C[C@H](C)N1 | 3.16 µM (active) | –
57 | Cc1cc(=O)n2c3ccccc3n(CC(O)CN3CCCCC3)c2c1C#N (stereo not given) | – | -17.8% (inactive)
58 | O=C1CCCC=C1[C@H](CCc1ccccc1)OC(=O)c1ccc(Br)cc1 | 1.58 µM (active) | –
59 | CC[C@]1(O)C[C@@H]2CN(CCc3c([nH]c4ccccc34)[C@](C(=O)OC)(c3cc4c(cc3OC)N(C=O)[C@H]3[C@@](O)(C(=O)OC)[C@H](C(=O)OC)[C@@]5(CC)C=CCN6CC[C@]43[C@H]65)C2)C1 | – | -33.8% (inactive)
60 | CN(c1ccc(C(=O)NCc2ccccn2)cc1)S(C)(=O)=O | – | 3.47% (inactive)
61 | O=C(COc1ccc(Cl)cc1)N(Cc1ccccc1)c1ccccn1 | 0.501 µM (active) | –
62 | CCN(CC)c1ccc(NC(=O)c2cccc(F)c2)c(C)c1 | 15.8 µM (active) | –
63 | Cc1ccc(-c2cccc(OC(=O)c3ccccc3F)c2)cc1 | 2.51 µM (active) | –
64 | CNc1ccnc(-c2ccccc2CN(C)C)n1 | – | -8.21% (inactive)
65 | Nc1nc(-c2ccc3ccccc3c2)cc(-c2cc(-c3ccc4ccccc4c3)nc(N)n2)n1 | – | 10.1% [at 11.4 µM] (inactive)
66 | Cc1nc(Oc2ccc(Cl)cc2)c2oc3ccccc3c2n1 | 2 µM (active) | –
67 | COc1ccccc1NC(=O)Cn1cncc1-c1ccc([N+](=O)[O-])cc1 | – | -18.7% (inactive)
68 | O=C(O)CC(c1ccccc1)n1cnnn1 (stereo not given) | – | 28.7% (inactive)
69 | COc1cccc(-c2nc(NC3CCNCC3)c3ccccc3n2)c1 | – | 8.48% (inactive)
70 | CC(C)CCNC1=NCCCCC1 | – | -8.88% (inactive)
71 | Cc1ccc(S(=O)(=O)N2CCN(S(C)(=O)=O)C2)cc1 | 11.2 µM (active) | –
72 | CN(CCc1ccccn1)c1ccc2c(c1)Cc1ccccc1-2 | 0.794 µM (active) | –
73 | O=C(/C=C/Nc1ccccc1)c1ccc(Oc2ncccn2)cc1 | 15.8 µM (active) | –
74 | CS(=O)(=O)N(CC(=O)Nc1c(F)cccc1F)c1ccc(C23CC4CC(CC(C4)C2)C3)cc1 | 11.2 µM (active) | –
75 | Cn1ncc2c(Nc3cccc(C(=O)O)c3)ncnc21 | – | -25.1% (inactive)

Row | Structure (SMILES) | AC50 | activity, negative = inhibition
76 | C#CCCCO/N=C1/C[C@@H](O)[C@@H](O)[C@@H]2[C@@H]3C(=O)N(CC)C(=O)[C@H]3CC[C@H]12 | – | -28.1% [at 11.4 µM] (inactive)
77 | CC1(C)OC(=O)C(=CNCC(O)c2ccccc2)C(=O)O1 (stereo not given) | 11.2 µM (active) | –
78 | Cc1onc(-c2ccccc2Cl)c1C(=O)Nc1nnc(Cc2ccc(Cl)cc2)s1 | 15.8 µM (active) | –
79 | CCN(CC)c1ccc(/C=C/c2nc3ccccc3s2)cc1 | 2 µM (active) | –
80 | Cc1nn2c3c(cnc2c1-c1ccccc1)C(=O)CC(c1ccccc1)C3 (stereo not given) | 7.08 µM (active) | –
81 | C[C@@H](NCc1cc(Br)cc2[nH]c(=O)c(=O)[nH]c12)P(=O)(O)O | – | 19.9% (inactive)
82 | COc1ccc(NC(=O)CSc2nc3ccccc3cc2Cc2ccccc2)cc1 | 0.0282 µM (active) | –
83 | CCc1ccc2c(c1)c(N=NC1=NC(=O)CS1)c(O)n2CC | – | -18.3% (inactive)
84 | Cn1c(CNS(=O)(=O)c2ccc(Cl)cc2)n[nH]c1=S | – | -15.7% (inactive)
85 | Cc1cccc(N2CCN(C(=O)CCCn3c(=S)[nH]c4cc5c(cc4c3=O)OCO5)CC2)c1C | 2.82 µM (active) | –
86 | CN(C)c1ncc2nc(-c3ccc(F)cc3)c(=O)n(Cc3ccc(F)cc3)c2n1 | – | 15.8% (inactive)
87 | CCOc1cc(NC(=O)c2cccs2)c(OCC)cc1NC(=O)c1ccco1 | – | -24.3% (inactive)
88 | CC(C)OC(=O)c1nnn(-c2nonc2N)c1CSc1ccccn1 | 0.251 µM (active) | –
89 | COC(=O)C/C=C\[C@@H](C)[C@@H](/C=N\O[C@@H](C)c1cn([C@H]2COC[C@H]2O)nn1)NS(=O)(=O)c1ccc(C)cc1 | – | -9.22% [at 11.4 µM] (inactive)
90 | CS(=O)(=O)Nc1ccc([N+](=O)[O-])cc1OC1CCCCC1 | 0.0794 µM (active) | –
91 | NCCS(=O)O | – | -19.8% (inactive)
92 | N#CCCn1c(=O)c(-c2cc(F)cc(F)c2)nc2cnc(Nc3ccccc3)nc21 | – | 25% (inactive)
93 | OC[C@@H]1O[C@@H](N2CCN([C@@H]3O[C@@H](CO)[C@@H](O)[C@H](O)[C@H]3O)CC2)[C@@H](O)[C@H](O)[C@H]1O | – | 29.2% [at 11.4 µM] (inactive)
94 | COCCN(C(=O)c1ccco1)c1nnc(-c2ccc(OC)cc2)s1 | 15.8 µM (active) | –
95 | O=C(N/N=C/c1ccc2cccc(OCc3ccccc3)c2n1)c1ccc(Br)cc1 | 3.55 µM (active) | –
96 | CC(NC(=O)Cc1ccc(F)cc1)c1ccccc1 (stereo not given) | 11.2 µM (active) | –
97 | CCOC(=O)CC(NC(=O)c1ccc(C)cc1)c1ccc(C)cc1 (stereo not given) | 14.1 µM (active) | –
98 | O=S1(=O)C=C(SCc2cccc(Cl)c2)Nc2ccccc21 | 0.891 µM (active) | –
99 | Cc1c(-c2c(C#N)c(N)nc3c2CCCCCC3)cnn1C | 14.1 µM (active) | –
100 | O=C(O)[C@@H]1CS[C@@]2(CCCN(Cc3ccccc3)C2)N1 | – | 7.34% [at 11.4 µM] (inactive)
